These results are taken from PubChem BioAssay (NCI).

Compounds without any hit were thinned out: in the full panel of roughly 79,000, 15% have a hit. Values without a mark were called inactive. Activity calls are given as the source filed them. No stated cut-off is given here; in the data, active means growth inhibition above about 70%; inactive means the rest.

This experiment in a line: NCI Yeast Anticancer Drug Screen. Data for the rad52 strain (AID 147).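 Further: 0% = growth of vehicle-treated control cultures.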 Particulars: S. cerevisiae rad52 mutant growth inhibition, hits give high values. The method, then: Growth inhibition of yeast strains with defined genetic alterations is measured as a screen for potential anti-cancer activity. Selected strains with alterations in DNA damage repair or cell cycle control were exposed to compounds and growth inhibition was measured relative to vehicle treated controls. The strain used in this assay is rad52

Regarding `CCc1[nH]nc(C(N)=O)c1N=NN(C)C`, the growth inhibition by setting is: (at 1.2 µM) 3%; (at 3.7 µM) 20%; (at 11.0 µM) 66%; (at 33.0 µM) 97% (active); (at 100.0 µM) 97% (active).
On to `Nc1nc2c(c(=O)[nH]1)NC(CCNc1ccc(C(=O)O)cc1)CN2` (stereo not given), for which the growth inhibition was -2% (at 1.2 µM); 1% (at 3.7 µM); -5% (at 11.0 µM); 2% (at 33.0 µM); -5% (at 100.0 µM).
`CCCCOC(=O)CSSCC(=O)OCCCC`: the growth inhibition was -20% (at 1.2 µM); -9% (at 3.7 µM); 28% (at 11.0 µM); 83% (active) (at 33.0 µM); 97% (active) (at 100.0 µM).
Regarding `N#CC(=S)Nc1cccc(Cl)c1`, the growth inhibition was 3% (at 1.2 µM); 1% (at 3.7 µM); 10% (at 11.0 µM); 26% (at 33.0 µM); 50% (at 100.0 µM).
In the case of `O=C1c2ccccc2CCC1(Br)Br`, the growth inhibition (at 1.2 µM) is 11%; the growth inhibition (at 3.7 µM) was 27%; the growth inhibition (at 11.0 µM) is 81% (active); the growth inhibition (at 33.0 µM) was 99% (active); the growth inhibition (at 100.0 µM) is 99% (active).
In the case of `O=C(/C=N/O)Nc1cc(Cl)c(Cl)cc1Cl`, the growth inhibition is, setting by setting: (at 1.2 µM) -45%; (at 3.7 µM) -47%; (at 11.0 µM) -40%; (at 33.0 µM) -1%; (at 100.0 µM) 62%.
Take `CC1C(C#N)(C#N)C(C#N)=C(N)C1(Cl)[N+](=O)[O-]` (stereo not given): the growth inhibition was 3% (at 1.2 µM); 33% (at 3.7 µM); 35% (at 11.0 µM); 56% (at 33.0 µM); 85% (active) (at 100.0 µM).
Turning to `CCNc1ccc2c(c1)C(=O)N(OS(C)(=O)=O)C2=O`, the growth inhibition reads like this: (at 1.2 µM) 1%; (at 3.7 µM) 1%; (at 11.0 µM) 5%; (at 33.0 µM) 23%; (at 100.0 µM) 79% (active).
